Experimental data as given in PubChem BioAssay (Tox21).
Records with an inconclusive call do not appear. Where a call stands in place of a potency, no number is given. The source made the active and inactive calls. Calls follow the shape of the dose curve; as a rule, active = well fitted cell-killing curve with a large enough effect in the repeat runs; inconclusive = weak or mixed curves, or effect the other way; inactive = no such curve, though single readings can be large or run the other way.

Assay: qHTS assay to identify small molecule antagonists of the thyroid receptor (TR) signaling pathway - cell viability counter screen (AID 743064); also: nearly all actives have a fitted effect of over 50% in size
Settings: GH3.TRE-Luc viability, CellTiter-Fluor, 24 h; series mostly up to 70.3 µM
From the text: National Center for Advancing Translational Sciences [NCATS]
NIH Chemical Genomics Center [NCGC]
U.S. Environmental Protection Agency [EPA]
National Institutes of Environmental Health Sciences [NIEHS]
National Toxicology Program [NTP]
U.S. Food and Drug Administration [FDA]
Thyroid receptor (TR), a nuclear hormone receptor, plays an important role in development, proliferation, differentiation, metabolism, brain function, and cardiovascular system. […] To profile the Tox21 10K compound library in TR signaling, a cell-based GH3-TRE-Luc assay (GH3.TRE-Luc cell line, developed by the laboratory of Dr. Albertinka J. Murk, Wageningen University) was used to measure the inhibition of TR. GH3 (rat pituitary tumor) cells stably expressing a TR activity sensor consisting of two TR response elements and a luciferase reporter gene. The cytotoxicity of the Tox21 compound library against the GH3.TRE-Luc cell line was tested in parallel by measuring the cell viability using CellTiter-Fluor assay (Promega, Madison, WI) in the same wells.
Tox21 Assay Protocol Summary:
GH3.TRE-Luc cells were dispensed at 1500 cells/4 uL/well into 1536-well white solid bottom plates using a Multidrop Combi dispenser (Thermo Fisher Scientific Inc., Waltham, MA). After the assay plates were incubated at 37 C for 4 hours, 23 nL of library compound or DMSO controls was transferred to the assay plates by a pintool station (Kalypsys, San Diego, CA), followed by addition of 1 ul of T3 (1 nM, final concentration in the wells) to stimulate TR transactivation. The assay plates were incubated at 37 C for 23.5 h, and then 1 uL of CellTiter-Fluor reagent (Promega, Madision, WI) of measuring cytotoxicity was added to each well using a Bioraptr Flying Reagent Dispenser (FRD) workstation (Beckman Coulter, Indianapolis, IN, USA). The plates were incubated at 37C and 5% CO2 for additional 30 min, and fluorescence intensity was measured by a ViewLux plate reader (PerkinElmer, Shelton, CT).
With CCC12COCN1COC2 the Potency was “inactive”.
With Cc1ccccc1O the Potency was “inactive”.
With CC(Oc1ccc(Cl)cc1Cl)C(=O)O (stereo not given) the Potency was “inactive”.
With CN(C)N=O the Potency was “inactive”.
With CCNc1nc(NC(C)(C)C)nc(SC)n1 the Potency was “inactive”.
With CC(C)C1(C)N=C(c2nc3ccccc3cc2C(=O)O)NC1=O (stereo not given) the Potency was “inactive”.
In the case of O=C1CCCN1, the Potency was “inactive”.
For Nc1c(Cl)c(Cl)nc(C(=O)O)c1Cl, the Potency was “inactive”.
With CC(NC(C)(C)C)C(=O)c1cccc(Cl)c1 (stereo not given) the Potency was “inactive”.
In the case of CN(C)CCO, the Potency was “inactive”.
For Clc1ccccc1Cl, the Potency was “inactive”.
For CCCC1COC(Cn2cncn2)(c2ccc(Cl)cc2Cl)O1 (stereo not given), the Potency was “inactive”.
For CC(C)OC(=O)Nc1ccccc1, the Potency was “inactive”.
For ClCCBr, the Potency was “inactive”.
With O=Cc1cccc(Oc2ccccc2)c1 the Potency was “inactive”.
In the case of c1ccc(OP(Oc2ccccc2)Oc2ccccc2)cc1, the Potency was “inactive”.
In the case of CC(C#N)CCC#N (stereo not given), the Potency was “inactive”.
With Cc1ccc([N+](=O)[O-])cc1C the Potency was “inactive”.
For O=C(O)c1ccccn1, the Potency was “inactive”.
With CCOP(OCC)OCC the Potency was “inactive”.
With CCC(C)(CC)c1cc(NC(=O)c2c(OC)cccc2OC)on1 the Potency was “inactive”.
With COCCl the Potency was “inactive”.
For CCOP(=S)(OCC)Oc1cnc2ccccc2n1, the Potency was “inactive”.
In the case of CC(C)C#N, the Potency was “inactive”.
With O=c1n(Cl)c(=O)n(Cl)c(=O)n1Cl the Potency was “inactive”.
In the case of C1CC2OC2CC1C1CO1 (stereo not given), the Potency was “inactive”.
For COc1ccc2c3c1O[C@H]1[C@@H](O)C=C[C@H]4[C@@H](C2)N(C)CC[C@@]341, the Potency was “inactive”.
With CC1C=[C-]C=C1.[C-]#[O+].[C-]#[O+].[C-]#[O+].[Mn] the Potency was “inactive”.
For COC(=O)c1ccccc1C(=O)OC, the Potency was “inactive”.
With c1ccc(-c2ccccc2)cc1 the Potency was “inactive”.
With O=[N+]([O-])c1ccc(Oc2ccc(Cl)cc2Cl)cc1 the Potency was “inactive”.
With Cc1ccc(N)cc1N the Potency was “inactive”.
In the case of O=[N+]([O-])c1ccc([As](=O)(O)O)cc1, the Potency was “inactive”.
In the case of Nc1ccc(Br)cc1, the Potency was “inactive”.
For COP(N)(=O)SC (stereo not given), the Potency was “inactive”.
In the case of [N-]=[N+]=[N-], the Potency was “inactive”.
For CC(C)OC(=O)Nc1cccc(Cl)c1, the Potency was “inactive”.
For O=NN1CCCC1, the Potency was “inactive”.
With c1ccc2c(c1)oc1ccccc12 the Potency was “inactive”.
With Clc1ccc(Cl)cc1 the Potency was “inactive”.
